# Bioassay records from PubChem BioAssay.
# A selection: hits, their analogues and other compounds. The true share with any hit is near 7.8%.
# HCV inhibitor: qHTS Assay for Inhibitors of Hepatitis C Virus (HCV). Huh7.5.1 HCVcc-Cre infection, luciferase reporter, 44 h. Potency, µM (series often up to 41.8 µM), most hits filed as inhibitors. 340,000 compounds, 3.4% hits. AID 651820, 2012; active means well fitted inhibition curve with a large enough effect; inconclusive means small, poorly fitted or top-dose-only effect, or another doubt; inactive means no such curve, though single readings can be large or run the other way
#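 Whole-lifecycle infectious HCVcc-Cre system; cells 1,000/well, compound then virus (~0.5 moi) added 4 h after plating, 44 h culture. Luciferase read 15 sec following 15 min substrate incubation, room temp.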
# VACV mCherry inh: qHTS for Stage-Specific Inhibitors of Vaccinia Orthopoxvirus: mCherry Reporter Primary qHTS; AID 720579, 2013; 310,000 compounds, 0.63% hits; Vaccinia virus mCherry reporter infection, fluorescence; Potency, µM (titrated, usually from 36.5 µM), actives largely listed as inhibitors; calls by dose curve; tested in A549 cells; further: nearly all actives have a fitted effect of over 35% in size
# Vaccinia Venus: qHTS for Stage-Specific Inhibitors of Vaccinia Orthopoxvirus: Venus Reporter Primary qHTS. Vaccinia virus Venus reporter expression, fluorescence. 330,000 compounds, 0.46% hits. Potency, µM (titrated, usually from 36.5 µM), hits mostly inhibitors; calls by dose curve; tested in A549 cells; further: nearly all actives have a fitted effect of over 30% in size
# LASV entry inh: qHTS for Inhibitors of binding or entry into cells for Lassa Virus; Lassa virus pseudotype entry inhibition, cell reporter; Potency, µM (titrated, usually from 37.9 µM), usual class: inhibitors; 300,000 compounds, 1.2% hits; calls by dose curve; tested in HEK293 cells; further: nearly all actives have a fitted effect of over 50% in size
# HCMV inh: qHTS Assay for inhibitors of the human cytomegalovirus (HCMV). HFF cells, HCMV-luciferase reporter, 72 h; stronger effect = lower value. activity change, negative = inhibition, % at 57.5 µM. 410,000 compounds, 4.5% hits. AID 1259415, 2018; in the data active means activity change below about -60%; inconclusive means no clear call, values can overlap the other calls; inactive means above about -39%
#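 Compounds were evaluated in HFFs infected with an HCMV luciferase reporter virus (MOI 1 PFU/cell). Luciferase in lysates collected 72 h post infection served as the replication measure.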
# Marburg entry inh: qHTS for inhibitors of binding or entry into cells for Marburg Virus. Marburg virus pseudotyped entry inhibition, cell reporter. Potency, µM (series often up to 37.8 µM), usual class: inhibitors. 300,000 compounds, 1.8% hits; calls by dose curve; tested in HEK293 cells
# Hits are given with their value; - = inactive; ? = inconclusive; . = not tested or not shown; + = active, no number; ! = not confirmed by another sample; [ ] = remark or other dose.
SMILES,HCV inhibitor,VACV mCherry inh,Vaccinia Venus,LASV entry inh,HCMV inh,Marburg entry inh
COc1ccc(/C=N/NC(=O)c2ccccc2Cl)cc1CSc1nc2ccccc2s1,?,.,.,13µM,?,?
O=C(Nc1cccc2ccccc12)OC[C@@H]1CSCCS(=O)(=O)N1,.,.,.,?,-,.
CCOC(=O)c1sc(NC(=O)CCN2CCN(C)CC2)c(C(=O)OCC)c1C,14µM,-,-,11µM,?,-
COc1ccccc1CNC(=O)c1cc2cc3ccc(Cl)cc3nc2o1,.,-,-,?,-,-
CCCCNc1c(-c2ccc(-c3cccc(Cl)c3)cc2)nc2ccccn12,?,?,-,.,-,.
Cc1nn(C(=O)COc2ccccc2)c(C)c1Sc1ccccc1,.,-,-,-,-,-
Cc1ccccc1Cn1c(CN2CCCC(C)C2)nc2c1c(=O)n(C)c(=O)n2C (stereo not given),.,-,-,-,-,-
COc1ccc(CCN2C(=O)c3[nH]nc(-c4ccccc4O)c3C2c2ccc(OC)cc2)cc1 (stereo not given),.,-[7.34 µM],-[7.34 µM],?,-,-
C(C#CCCCCCCCCC[n+]1ccccc1)#CCCCCCCCCC[n+]1ccccc1,?,10µM,10µM,?,.,2.51µM
O=C(Cc1cccc(NC(=O)C2CCCN(C(=O)CCc3ccccc3)C2)c1)Nc1cccc(C(=O)N2CCOCC2)c1 (stereo not given),?,-,-,.,-,.
Cc1ccccc1C(=O)Nc1ccnn1C1CCN(C(C)Cc2ccccc2F)CC1 (stereo not given),10µM,.,.,.,-,.
CCOC(=O)c1c(NC(=O)CC)sc2c1CCN(Cc1ccccc1)C2,11µM,?,-,.,-,.
Cc1ccc(C(=O)CSc2nnc(CNc3ccc(C)cc3C)n2Cc2ccco2)cc1,?,.,.,26µM,-,?
C[C@@H]1O[C@@H](OC[C@H]2O[C@@H](Oc3c(-c4ccc(OCCO)c(OCCO)c4)oc4cc(OCCO)cc(O)c4c3=O)[C@H](O)[C@@H](O)[C@@H]2O)[C@H](O)[C@H](O)[C@H]1O,.,-,-,.,.,.
COc1ccc(/C=C2\SC(=S)N(CCCC(=O)Nc3ccc(O)cc3)C2=O)cc1,?,?,-,.,+,.
Cn1c(=O)oc2cc(S(=O)(=O)NC(Cc3ccccc3)C(=O)NCc3ccccc3Cl)ccc21 (stereo not given),.,-,-,-,-,-
COc1cc(C(=O)N/N=C/c2sccc2C)cc(OC)c1OC,?,?,-,?,-87,?
OC1(c2cccnc2)CCN(Cc2ccc3c(c2)CN(Cc2cc(F)ccc2F)CCO3)CC1,.,-,-,.,.,.
CCOC(=O)C1=C(c2ccccc2)c2ccccc2N(S(=O)(=O)C(F)(F)F)C1C(=O)OCC (stereo not given),2.82µM,-,-,.,-,.
COc1ccccc1CN1C[C@@H]2C[C@@H](C3=Cc4cc(Cl)ccc4OC3)N3CCC[C@@]23C1=O,11µM,.,.,.,-,.
Cc1ccc(OCCC(=O)NCCc2ccc(S(N)(=O)=O)cc2)cc1,-,-,-,-,-,-
CN1CCN(C(CNC(=O)C(=O)Nc2cccc(Cl)c2)c2ccc3c(c2)OCO3)CC1 (stereo not given),.,-[7.34 µM],-[7.34 µM],-,-,.
Cc1ccccc1CNC(=O)c1ccc(Cn2c(SCc3cccc(F)c3)nc3cccnc32)cc1,.,-,-,-,-,.
COc1ccccc1C(=O)NNC(=O)CCCN1C(=O)/C(=C/c2cccs2)SC1=S,-,-,-,-,-68,-
O=C(C(=O)N1CCC(c2ccccc2)CC1)c1ccc(F)c(F)c1,.,?,-,.,-62.1,.
SMILES,HCV inhibitor,VACV mCherry inh,Vaccinia Venus,LASV entry inh,HCMV inh,Marburg entry inh
CCOC(=O)c1ccc(-c2ccc(/C=N/NC(=O)CN(c3ccccc3Br)S(C)(=O)=O)o2)cc1,11µM,-,-,-,-,?
CC(=O)Nc1ccc(Nc2nc(-c3ccccc3)nc3ccccc23)cc1,10µM,-,?,?,-93.9,?
Cc1ccccc1OCC(=O)N/N=C/c1cccc(Oc2ccc([N+](=O)[O-])cc2[N+](=O)[O-])c1,11µM,?,?,?,?,?
COc1cc(NS(C)(=O)=O)ccc1Nc1c2ccccc2nc2ccccc12,0.89µM,0.5µM,?,0.58µM,-97,0.73µM
C=CCOc1ccccc1OCC(O)CNC(C)C (stereo not given),1µM,-,-,.,-,.
CCCNS(=O)(=O)c1cccc(C(=O)NC2CCCc3ccccc32)c1 (stereo not given),-,.,.,18µM,-,-
CS(=O)(=O)c1ccccc1C(=O)Nc1ccc(-c2nc3ccccc3[nH]2)cc1,-,.,.,.,-,.
COc1ccc(NC(=S)Nc2cccc([N+](=O)[O-])c2)cc1,-,.,.,-,-96,?
CCN(CC)S(=O)(=O)c1cc(NC(=O)C2CC(=O)N(Cc3ccccc3)C2)ccc1Cl (stereo not given),11.2µM,.,.,.,-63.0,.
Cc1cccc(CN(CC(=O)N/N=C/c2cccs2)S(=O)(=O)c2ccc(Cl)cc2)c1,11µM,.,?,?,-,?
COc1ccc(CNC(=O)c2cnn(-c3ncc4c(n3)-c3ccccc3CC4)c2C)cc1OC,.,-,-,.,.,.
Cc1ccc(S(=O)(=O)CCC(=O)Nc2nc(-c3ccncc3)cs2)cc1,-,.,.,.,-,.
Cc1ccc(-c2cc(NC(=O)CCl)n(-c3ccccc3)n2)cc1,?,-,-,-,-97,-
CCN(C(=O)c1cnc2ccc(C)cn2c1=O)c1ccccc1,.,-,-,.,-,-
C=C[C@@H]1c2cc(C)ccc2N(S(=O)(=O)c2ccc(C)cc2)[C@H](c2ccc(C(=O)OC)cc2)C1(C#N)C#N,.,-,-,.,.,.
O=C(N/N=C\c1c(F)c(F)c(F)c(F)c1F)c1ccc(-c2ccccc2)cc1,-,-,-,-,-69,-
CCN1C(=O)[C@@H]2[C@H]3[C@H](O)[C@H](O)CC(=NO[C@@H]4O[C@H](COC(C)=O)[C@@H](OC(C)=O)[C@H](OC(C)=O)[C@@H]4OC(C)=O)[C@@H]3CC[C@H]2C1=O,.,.,.,.,.,-
Cc1ccc(C2(C)CC(C)(C)N(C(=O)CSc3nnc(C)s3)c3ccccc32)cc1 (stereo not given),?,-,-,7.94µM,-,?
Cc1ccc(N2C(=O)CSC23C(=O)N(CC(=O)NC2CCCCC2)c2ccccc23)cc1 (stereo not given),.,-,-,-,-,.
CCOC(=O)/C(C#N)=C/c1cc(C)n(-c2ccccc2)c1C,32µM,-,-,?,?,?
CCOC(=O)[C@@H](C)N1[C@@H](C)[C@H](c2ccccc2)Oc2ccc(Cl)cc2S1(=O)=O,.,.,.,.,-,.
N#Cc1c(NC(=O)c2ccccc2Cl)n(Cc2ccccc2)c2nc3ccccc3nc12,?,-,-,?,-70.3,-
CCOC(=O)c1c(C)[nH]c(C(=O)N/N=C/c2cccc(OC)c2)c1C,22µM,?,?,?,-,?
CN(C(=O)CSc1nc2ccccc2o1)C1CCS(=O)(=O)C1 (stereo not given),-,-,-,-,-,-
C=CCNc1nc2c(c(=O)n(C)c(=O)n2C)n1Cc1ccc(F)cc1,6.3µM,-,-,.,-79,.
CN(C)c1nc(N(C)C)nc(N(C#N)CCOc2ccccc2)n1,11µM,.,-,-,-,-
O=C(CN1CCCCC1)Nc1nc(-c2ccc(Cl)cc2)cs1,10µM,-,-,-,?,-
Cc1ccccc1C(=O)N1CCC(C(=O)N2CCN(Cc3ccc4c(c3)OCO4)CC2)CC1,-,-,-,-,-101.7,-
